This note sets out measurements from PubChem BioAssay (EPA / NIEHS).

In general, AC50 refers to the midpoint of the concentration-response curve, whichever way the signal moves.

The source made the active and inactive calls. How the source made its calls: active means hit-call score of the fitted dose curve at least 0.9, where 1 is the maximum; inactive means score below 0.9.

Read-out in the test: succinate dehydrogenase complex iron sulfur subunit B (SDHB), SDHB (gene 6390)
The experiment in a line: LTEA_HepaRG_SDHB: Life Technologies and Expression Analysis (LTEA) Assay for succinate dehydrogenase complex iron sulfur subunit B (SDHB) using HepaRG (AID 2283528). As to conditions: mRNA level, 48 h; actives raise or lower the signal. As to the method:
LTEA_HepaRG is a cell based, multiplexed-readout assay that uses HepaRG, a human liver cell line, with measurements taken at 48 hours after chemical dosing on a 96-well plate.LTEA_HepaRG_SDHB is one of 102 assay component(s) measured in the LTEA HepaRG cell culture assay. It is a marker of Cell proliferation, survival, death.Data from the assay component LTEA_HepaRG_SDHB was analyzed into 1 endpoint. This assay endpoint, LTEA_HepaRG_SDHB, was analyzed with bidirectional fitting relative to DMSO as the negative control and baseline of activity. Using a type of inducible reporter, measures of mRNA induction for gain or loss-of-signal activity can be used to understand regulation of transcription factor activity. To generalize the intended target to other relatable targets, this assay endpoint is annotated to the oxidoreductase intended target family, where the subfamily is ubiquinone.
A total of 1060 chemcials from the ToxCast library were tested in eight-point concentration-response experiments. Cell culture and cytotoxicity assays were conducted at Thermo Fisher Scientific's Custom Services facility (Madison, WI). A single lot of human HepaRG cells (Thermo Fisher Scientific, Frederick, MD) was used for the cell culture experiments. 96-well format collagen type I coated plates of human HepaRG cells were prepared using established methods. Briefly, cryopreserved HepaRG cells were thawed, plated at a density of approximately 100,000 cells/well in HepaRG Thaw, Plate, and General Purpose media (HPRG770, Thermo Fisher Scientific), and incubated for 48 hours. 0.5% DMSO was selected as vehicle control to balance the requisite need of DMSO in HepaRG cultures to maintain differentiation (for example, baseline metabolism, proportions of hepatocytes vs. cholangiocytes), while enabling further hepatic receptor pathway activation (for example, PXR and CAR) in response to chemical exposure. 48 hours after plating, the culture medium was replaced with HepaRG Serum-Free Incudtion Media. Cells were exposed to each test chemical in duplicate and maintained in CO2 incubators for another 48 hours. Chemical plates were thawed to room temperature and 200x concentrations of treatment groups were prepared. 8-point conentration-reponse curves were made with the highest exposure at 100 uM, followed by half-log dilutions, all in 0.5% DMSO. Each test plate contained variouse controls, induction positive controls (1mM phenobarbital), cytotoxicity positive controls ([…] aflatoxin B1), vehicle controls (0.5% DMSO), and total lysis controls (0.5% DMSO). Cell morphology images were taken using an Essen IncuCyte FLR automated microscope, with six 96-well plates imaged in about 24 minutes. Images were captured and exported and JPEG files. Spent culture media was transfered to black-well plates for the LDH assay, and remaining media was sorted at -80 C for later use. Cells were treated with RLT buffer and frozen until shipped for gene expression analysis. Total RNA was isolated from the cell suspension in 75 uL of Buffer RLT (Qiagen, Germantown, MD 20874) by Quintiles/Expression Analysis (Durham, NC) using a custom isolation procedure. Total RNA from each plate well was transferred to a preamplification plate. Fluidigm's 96.96 Dynamic ArrayTM (Fluidigm, Amsterdam, the Netherlands) technology was used for gene expression analyses by quantitative reverse transcription polymerase chain reaction (qRT-PCR, performed by Quintiles/Expression Analysis, Durham, NC)89. Standard TaqManTM Assays (Applied Biosystems/ThermoFisher Scientific, Foster City, CA) were used to assess the expression of 93 genes selected based on their selectivity and sensitivity to important hepatic receptors known to be modulated by environmental chemicals; importance in human hepatocyte functionality; and hepatotoxicity. […]
`CCCCCCCc1ccc(O)cc1`: the molecule was called inactive.

As for `c1cc2c3c(cccc3c1)CC2`, the result was inactive.

Regarding `c1ccc2c(c1)Nc1ccccc1S2`, the outcome was inactive.

`CC(Cc1ccc(OCC(=O)O)cc1)NCC(O)c1csc(C(F)(F)F)n1` (stereo not given): the outcome was inactive.

Turning to `Nc1ccc2ccccc2c1`, the molecule was called inactive.

Take `O=P(Oc1ccccc1)(Oc1ccccc1)Oc1ccccc1`: the call was inactive.

As to `CCN(CC)c1ccccc1`, the result was inactive.

As for `O=C(O)C1C(C(=O)O)C2(Cl)C(Cl)=C(Cl)C1(Cl)C2(Cl)Cl` (stereo not given), the call was inactive.

As to `OCC1CO1` (stereo not given), the molecule was called inactive.

As to `CCCCc1ccccc1`, the molecule was called inactive.

On to `ClC(Cl)(Cl)c1ccccc1`, for which the outcome was inactive.

Turning to `O=[N+]([O-])c1ccccc1`, the call was inactive.

With `Nc1ccc(Cl)cc1`, the outcome was inactive.

Turning to `CCCCN(CCCC)N=O`, the result was inactive.

On to `CCCN(CCC)c1c([N+](=O)[O-])cc(C(C)C)cc1[N+](=O)[O-]`, for which the call was inactive.

Take `CN(C)C(=O)Cl`: the result was inactive.

As for `CCOc1ccc(C(C)(C)COCc2cccc(Oc3ccccc3)c2)cc1`, the molecule was classed as inactive.

In the case of `CC(C)(C)c1ccc(O)cc1`, the outcome was inactive.

For the molecule `Cc1ccc(O)cc1C`, the result was inactive.

Regarding `CCC(C)(C)c1ccc(O)cc1`, the molecule was called inactive.

Consider `O=[N+]([O-])c1ccc(Cl)c(Cl)c1`, for which the outcome was inactive.

Turning to `[N-]=[N+]=[N-]`, the AC50 is 50 µM (active).

Regarding `c1nc[nH]n1`, the molecule was classed as inactive.

Consider `CCOP(=S)(OCC)SCSCC`, for which the call was inactive.

`Cc1ccc(N)cc1N`: the outcome was inactive.

Regarding `ClC(Cl)c1ccccc1`, the molecule was called inactive.

With `ClC1=C(Cl)C2(Cl)C3C(Cl)C(Cl)CC3C1(Cl)C2(Cl)Cl` (stereo not given), the result was inactive.

Take `Nc1cc2c3c(c1)C(c1ccccc1)=N[C@@H](NC(=O)c1cccnc1)C(=O)N3CC2`: the outcome was inactive.

Take `COCCOCCO`: the result was inactive.

On to `Cc1cccc(N)c1`, for which the result was inactive.

Turning to `CSC(C)(C)C=NO`, the result was inactive.

Take `CCOS(=O)(=O)OCC`: the molecule was classed as inactive.

For the molecule `CCCCN(CCCC)SN(C)C(=O)Oc1cccc2c1OC(C)(C)C2`, the molecule was called inactive.

For `CCNc1nc(Cl)nc(NC(C)(C)C)n1`, the call was inactive.

As for `CC(Cl)(Cl)C(=O)O`, the outcome was inactive.

Consider `CCOC(=O)c1ccccc1C(=O)OCC`, for which the result was inactive.

Consider `CCC1(c2ccccc2)C(=O)N=C(O)NC1=O` (stereo not given), for which the call was inactive.

For the molecule `O=C(O)C(Cl)Cl`, the call was inactive.

For the molecule `CCOP(=S)(Oc1ccc([N+](=O)[O-])cc1)c1ccccc1` (stereo not given), the result was inactive.

As to `Cc1ccc([N+](=O)[O-])cc1C`, the molecule was called inactive.
